Screens as filed in PubChem BioAssay.
Shown are actives, neighbours in structure and some others; about 2.6% of the full set was active somewhere.
SmPrx2 inh = Schistosoma Mansoni Peroxiredoxins (Prx2); Schistosoma mansoni peroxiredoxin 2 (Prx2); S. mansoni Prx2 activity coupled to TGR/GSH (TGR is thioredoxin glutathione reductase), NADPH fluorescence loss, qHTS; Potency, µM; 65,000 tested, 0.07% active
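qHTS, coupled TGR/Prx2 format; 15 min compound preincubation at RT; reaction started with H2O2 (2.5 mM aliquot); kinetic NADPH fluorescence decrease, ex 365/em 450 nm.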
AmpC inh no det = Promiscuous and Specific Inhibitors of AmpC Beta-Lactamase (assay without detergent); P00811; AmpC nitrocefin hydrolysis, absorbance 480 nm, no detergent; Potency, µM (highest dose often 28.7 µM); 71,000 tested, 1.8% active; AID 585, 2007
Target sequence (P00811 whole entry, looked up): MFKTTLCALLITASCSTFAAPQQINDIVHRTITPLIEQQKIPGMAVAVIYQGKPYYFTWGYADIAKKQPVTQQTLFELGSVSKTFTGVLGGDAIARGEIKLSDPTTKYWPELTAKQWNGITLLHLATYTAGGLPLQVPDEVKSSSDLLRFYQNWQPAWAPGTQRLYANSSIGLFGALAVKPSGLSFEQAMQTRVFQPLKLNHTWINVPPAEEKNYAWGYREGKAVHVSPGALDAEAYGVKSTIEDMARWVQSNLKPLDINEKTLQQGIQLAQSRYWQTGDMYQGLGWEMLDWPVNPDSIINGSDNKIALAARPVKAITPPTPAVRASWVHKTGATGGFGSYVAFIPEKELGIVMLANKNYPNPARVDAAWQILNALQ
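AmpC in 20 mM phosphate buffer pH 7.0 was preincubated 15 min at room temperature with compounds. Nitrocefin (800 uM stock) was then added and hydrolysis followed at 480 nm every 20 s for 4 min.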
LT uptake inh = qHTS Assay for Anthrax Lethal Toxin Internalization. Cells, anthrax lethal toxin internalization, FRET ratio (460/530). 70,000 tested, 0.67% active. AID 912, 2007. Potency, µM (doses to about 40 µM), usual class: inhibitors; also: nearly all actives have a fitted effect of over 50% in size
AmpC inh det = Promiscuous and Specific Inhibitors of AmpC Beta-Lactamase (assay with detergent) | 71,000 tested, 0.09% active | P00811 | purified AmpC, nitrocefin hydrolysis with detergent | Potency, µM (doses to about 28.7 µM); active = well fitted curve in the direction sought with a large enough effect; inconclusive = small, poorly fitted or top-dose-only effect
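E. coli AmpC (5.3 nM) in 20 mM phosphate pH 7.0 with 0.01% Triton X-100, preincubated 15 min RT with compound; nitrocefin (2 uL of 800 uM stock) hydrolysis followed by 480 nm absorbance every 20 s over 4 min.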
Large screens that a line does not name were inactive; ! = not confirmed by another sample; [ ] = remark or other dose. Unless noted, calls follow the shape of the full dose curve.

COc1ccc(-n2c(=O)c(C)nc3cnc(N(C)C)nc32)cc1	LT uptake inh 10µM
CCN(CC)c1ccc(NC(=O)CC2Oc3ccccc3NC2=O)c(C)c1 (configuration not stated)	AmpC inh no det 4µM[single pt active], LT uptake inh inconclusive
COc1cccc(-n2c(Cc3cc(=O)[nH]c(=O)[nH]3)nnc2SCC(=O)NC2CCCCC2)c1	AmpC inh no det inconclusive
Cn1c(C(=O)NCCN2CCN(c3ccccc3F)CC2)cc2c(=O)n(C)c3ccccc3c21	AmpC inh no det 4µM[single pt active]
O=C(Nc1ccc2c(c1)OCCO2)C1CCCN(S(=O)(=O)c2cccnc2)C1 (configuration not stated)	AmpC inh no det 3.98µM[single pt active], LT uptake inh inconclusive
Cc1ccc(S(=O)(=O)C2(C(=O)Nc3ccc4c(c3)OCO4)CC2)cc1	AmpC inh no det 4µM[single pt active]
O=C1CC2(CCCC2)CC(=O)N1CCCCNC[C@H]1COc2ccccc2O1	none
O=C1c2sc3nc4c(c(=O)n3c2C(=O)N1c1ccccc1)CCC4	none
O=C(N/N=C1/C[C@@H](O)[C@@H](O)[C@@H]2[C@@H]3C(=O)N(c4cccc(Oc5ccccc5)c4)C(=O)[C@H]3CC[C@@H]12)OCc1ccccc1	none (no result: SmPrx2 inh, AmpC inh no det, AmpC inh det)
COc1cc(NC(=O)c2nnn(Cc3ccc(SC)cc3)c2N)cc(OC)c1	AmpC inh no det 3.98µM[single pt active], LT uptake inh inconclusive
C[C@@H](COc1ccc(/C=C\c2ccccc2)cc1)[N+](C)(C)C	LT uptake inh inconclusive
O=C(c1cc2ccccc2cc1OCC(O)CN1CCCCC1)N1CCCCC1 (configuration not stated)	AmpC inh no det 3.98µM[single pt active]
C=CCOC(=O)C1=C(C)Nc2nnnn2C1c1cc(OC)ccc1OC (configuration not stated)	none
O=C(c1ccco1)N1CCN(c2ncccn2)CC1	AmpC inh no det 4µM[single pt active]
COc1cccc(C(=O)Nc2cccc(-c3nnc(-c4ccccc4)o3)c2)c1	LT uptake inh 2µM (no result: SmPrx2 inh)
COC(=O)CN(c1ccc(C(C)C)cc1)S(=O)(=O)c1c(C)[nH]c(=O)[nH]c1=O	AmpC inh no det 4µM[single pt active]
CCC1(CC)C(=O)NC(=NCCc2c[nH]c3ccccc23)NC1=O	LT uptake inh inconclusive
O=C1CCC(=O)N1c1cccc(-c2nc3ccccc3o2)c1	AmpC inh no det 4µM[single pt active]
O=C1c2cccnc2C(=O)N1c1cccc(-c2nc3ccccc3o2)c1	none
CSc1cccc(NC(=O)c2nnn(Cc3ccccc3)c2N)c1	LT uptake inh inconclusive
[CH3][Hg][Cl]	LT uptake inh inconclusive (no result: SmPrx2 inh)
CO[C@H]1COC(=O)[C@@H](CCSC)NC(=O)C/C=C\[C@@H](C)COC(=O)[C@@H](OCc2ccccc2)/C=C\[C@@H]1C	none (no result: SmPrx2 inh, AmpC inh no det, AmpC inh det)
COc1cccc(CNC(=O)c2nnn(CC(=O)Nc3ccc(C)c(C)c3)c2N)c1	none
CCCCCCCCCCCCCCCC(=O)NC[C@@H](COP(=O)([O-])OCC[N+](C)(C)C)OCC	SmPrx2 inh inconclusive, LT uptake inh inconclusive
COC(=O)c1ccc2c(c1)N(Cc1cc(C)ccc1C)C(=O)c1ccccc1S2=O (configuration not stated)	AmpC inh no det 4µM[single pt active]
CC(C)c1cccc2cc3c(nc12)-c1cccc(=O)n1C3	none
C=CCOC(=O)C(C(C)=O)C(NC(=O)OC)c1ccco1 (configuration not stated)	none (no result: SmPrx2 inh, AmpC inh no det, AmpC inh det)
CN1CC[C@@]2(CCN3CCc4c(oc5ccccc45)[C@@H]3C2)N(C)C1=O	none
COc1cccc(C2CC(c3ccccc3C)n3nc(N)nc3N2)c1 (configuration not stated)	AmpC inh no det 4µM[single pt active]
Cn1cccc1Cc1nnc(SCC(=O)N2CCOCC2)n1-c1ccc(F)cc1	AmpC inh no det 4µM[single pt active]
O=C(COC(=O)C1CCN(S(=O)(=O)c2cccs2)CC1)c1ccc2c(c1)OCCO2	none
Cc1sc(NC(=O)c2ccco2)nc1-c1ccc2c(c1)CC(C)N2C(=O)C1CC1 (configuration not stated)	LT uptake inh 10µM
O=S(=O)(Nc1nccs1)c1ccc([As](=O)(O)O)cc1	SmPrx2 inh inconclusive
CN(C)c1oc(-c2ccccc2F)nc1C#N	AmpC inh no det 4µM[single pt active]
CCOC(=O)c1c(-c2ccc(C)o2)csc1NC(=O)CSc1nnnn1-c1ccccc1	AmpC inh no det 13µM, LT uptake inh inconclusive
C[N+]1(C)CCc2cc(O)c(O)cc2[C@H]1Cc1ccc(O)c(O)c1	none
CCC(C)NC(=O)CCS(=O)(=O)c1ccc2c(c1)n(C)c(=O)c(=O)n2C (configuration not stated)	AmpC inh no det 4µM[single pt active]
CC(C)[C@@]1(NC(=O)[C@@H]2C=C3c4cccc5[nH]cc(c45)C[C@@H]3N(C)C2)O[C@]2(O)[C@H]3CCCN3C(=O)[C@H](Cc3ccccc3)N2C1=O	none
CN1CCN(C2=C(Cl)C(=O)N(c3ccc(Cl)c(Cl)c3)C2=O)CC1	LT uptake inh 7.9µM (no result: SmPrx2 inh)
COc1ccccc1OCCCCNC(C)(C)C	none
COc1cc(C2C(C(=O)OC(C)C)=C(C)Nc3ncnn32)cc(OC)c1OC (configuration not stated)	AmpC inh no det 4µM[single pt active]
CCOC(=O)N1CCN(c2c(N3CCc4ccccc43)c(=O)c2=O)CC1	AmpC inh no det 4µM[single pt active], LT uptake inh inconclusive (no result: SmPrx2 inh)
CC(C)(C)c1onc(OCP(=O)(O)O)c1C[C@@H](N)C(=O)O	none
COc1ccc(-c2cnc(SCC(=O)Nc3ccc4c(c3)OCO4)n2Cc2ccco2)cc1	LT uptake inh inconclusive
CCCC1(CCC)C(=O)NC(=NCc2ccccc2)NC1=O	LT uptake inh 13µM
CN1C[C@@H](CNC(=O)OCc2ccccc2)C[C@H]2c3cccc4c3c(cn4C)C[C@@H]21	LT uptake inh inconclusive
CN(Cc1ccccc1)C(=O)CCC(=O)N(C)Cc1ccccc1	none (no result: SmPrx2 inh)
Cc1ccc(-c2noc(CN3C(C)CCCC3C)n2)cc1 (configuration not stated)	AmpC inh no det 4µM[single pt active]
CCCCN(CCCC)CCn1cnc2c([nH]c3ccc(OC)cc32)c1=O	AmpC inh no det 4µM[single pt active]
CCOC(=O)C1CCN(c2c(N3CCN(c4ccccc4OC)CC3)c(=O)c2=O)CC1	none
CC1=C/C(=C\c2ccc3c(c2)OCO3)C(=O)S1	AmpC inh no det 12.6µM, LT uptake inh inconclusive, AmpC inh det inconclusive
CC(=O)C1=C(C)NC(SCC(=O)c2ccc(Cl)c(Cl)c2)=C(C#N)C1c1ccco1 (configuration not stated)	LT uptake inh inconclusive (no result: SmPrx2 inh)
O=c1c2ccccc2sn1-c1ccc(S(=O)(=O)N2CCCC2)cc1	LT uptake inh 0.126µM
COc1ccc(C2CC(=O)c3cnc(NC(=O)c4ccccc4)nc3C2)cc1OC (configuration not stated)	AmpC inh no det 4µM[single pt active]
